From PubChem BioAssay
In the library only some 9.2% were active in any assay of this set; here they are far more common.
ELG1 repair inh – ELG1-dependent DNA repair inhibition; HEK293T ELG1-luciferase reporter, luminescence, 16 h; DNA damage induced by 5-fluorouridine; Potency, µM (doses to about 46.1 µM), inactives show at the highest dose activity change, negative = inhibition, most hits filed as inhibitors; actives 2.3% (n = 330,000); AID 504467; further: on the % scale 0 is the no-effect control and ±100 the full control effect; nearly all actives have a fitted effect of over 55% in size
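5-Fluorouridine DNA damage + compound/DMSO, 2,000 cells/well, 16 h, 37 °C/5% CO2. ONE-Glo, 30 min RT, luminescence. Readout = decrease in reporter signal.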
Rab9 prom act – activators of Rab9 promoter; AID 485297; actives 2.8% (n = 320,000); Huh7 Rab9 promoter-luciferase reporter, luminescence, 24 h; Potency, µM (titrated, usually from 9.22 µM), without a hit: at the top dose activation, negative = inhibition, actives largely listed as activators; further: % of control where 0% means no effect; nearly all actives have a fitted effect of over 60% in size
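Cells were plated at 1500 per well in reduced-serum medium with 10% FBS and left 2 h. Compound in DMSO was then added for 24 h at 37 °C. Reporter signal was read by luminescence after 10 min with luciferase detection reagent.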
FLuc counter – inhibits or activates purified firefly luciferase, miR-21 counter-screen; P08659; purified FLuc, Km substrates, luminescence inhibition; Potency, µM (highest dose often 57.5 µM), without a hit: at the highest dose activity change, negative = inhibition, usual class: inhibitors; actives 6.9% (n = 360,000); AID 588342;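 further: plate controls were vehicle for no effect and reference inhibitor for full effect; nearly all actives have a fitted effect of over 55% in size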
Target sequence (P08659 whole entry, looked up): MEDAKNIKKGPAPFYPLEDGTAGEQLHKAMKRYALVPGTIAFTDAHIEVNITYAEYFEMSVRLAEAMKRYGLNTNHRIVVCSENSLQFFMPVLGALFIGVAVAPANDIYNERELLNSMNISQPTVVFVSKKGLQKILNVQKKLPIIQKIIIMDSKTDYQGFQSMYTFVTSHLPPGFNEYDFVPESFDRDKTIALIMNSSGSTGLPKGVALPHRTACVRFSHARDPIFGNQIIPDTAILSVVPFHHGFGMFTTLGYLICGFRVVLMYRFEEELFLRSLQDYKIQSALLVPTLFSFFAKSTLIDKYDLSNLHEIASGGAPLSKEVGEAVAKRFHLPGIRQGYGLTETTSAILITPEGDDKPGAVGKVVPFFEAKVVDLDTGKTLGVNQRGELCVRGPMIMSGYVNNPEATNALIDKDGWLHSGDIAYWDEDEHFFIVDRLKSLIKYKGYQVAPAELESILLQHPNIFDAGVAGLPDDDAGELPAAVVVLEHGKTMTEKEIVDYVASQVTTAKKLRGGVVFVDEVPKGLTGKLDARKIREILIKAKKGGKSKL
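Biochemical qHTS of compounds, final roughly 60 µM downward over six points, against 10 nM purified firefly luciferase using Km concentrations of substrates (10 uM D-luciferin, 10 uM ATP) in Tris acetate pH 7.5 buffer; luminescence output.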
NPC1 prom act – NPC1 promoter activation. actives 2.4% (n = 320,000). Huh7 NPC1 promoter luciferase reporter, 24 h. AID 485313. Potency, µM (top dose mostly 9.22 µM), inactives show top-dose activation, usual class: activators; further: % of control where 0% means no effect; nearly all actives have a fitted effect of over 60% in size
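Stably transfected Huh7 (NPC1 promoter→luciferase), 1500 cells/well in Opti-MEM + 10% FBS, 2 h settle, then compound 24 h at 37 °C. Luminescence after 10 min with Amplite reagent.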
ELG1 genotox – inducers of genotoxicity in HEK293T ELG1-luciferase cells | actives 1.3% (n = 330,000) | HEK293T ELG1-luciferase reporter, luminescence, 16 h | AID 504466 | Potency, µM (titrated, usually from 46 µM), for inactives: top-dose activity change, positive = activation, most hits filed as activators; further: % of control where 0% means no effect; nearly all actives have a fitted effect of over 60% in size
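Genotoxicity was scored as increased ELG1-luciferase reporter signal, measured by ONE-Glo luminescence (30 min, room temperature). Compound or vehicle exposure of the HEK293T reporter cells lasted 16 hr at 37°C.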
SMN2 splice enh – increases expression of the SMN2 splice variant; HEK293 SMN2-luciferase splicing reporter, luminescence, 30-36 h; Potency, µM (series often up to 46.1 µM), inactives show at the top dose activity change, positive = activation, most hits filed as activators; actives 2.8% (n = 210,000); AID 1458; further: % of control where 0% means no effect; nearly all actives have a fitted effect of over 55% in size
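qHTS luciferase splicing reporter: luminescence rises when SMN2 exon 7 is included in transfected HEK293 cells. Compound exposure lasted 30-36 h at 37C, with 4.5 mM final sodium butyrate as control, followed by a ONE-Glo read.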
* marks the source's active call; other numbers are inactive results; u = inconclusive; x = not tested or not shown; [ ] = another dose, or the depositor's remark. The call rests on the fitted dose curve; in most records, active means well fitted curve in the direction sought with a large enough effect; inconclusive means small, poorly fitted or top-dose-only effect, or another doubt; inactive means no such curve, though single readings can be large; an effect the other way counts as inactive or inconclusive. Potency means the concentration at half of the fitted maximal effect.

SMILES	ELG1 repair inh	Rab9 prom act	FLuc counter	NPC1 prom act	ELG1 genotox	SMN2 splice enh
O=C(O)COc1ccc(/C=C/C(=O)c2ccc(C3CCCCC3)cc2)cc1	u	u	0.38µM*	u	3%	x
COc1ccc(CC2S/C(=N/N=C/c3ccc(O)cc3)NC2=O)cc1 (stereo unspecified)	u	u	0.43µM*	28%	u	22%
COC(=O)c1[nH]c2ccc(C)cc2c1NC(=O)C1=COCCO1	-15%	0%	u	0%	1%	16%
Cc1ccccc1Oc1cc(-n2ncc(Cl)c(Cl)c2=O)ncn1	5.8µM*	-46%	-5%	-33%	-8%	-83%
COc1ccc(/C=C/c2ccc3cccc(O)c3n2)c(OC)c1OC	u	2.5µM*	4.8µM*	3.2µM*	23µM*	x
O=C(CCl)Nc1cccc(-c2cnc3ccccc3n2)c1	9.2µM*	-34%	12µM*	-5%	-38%	-2%
COc1ccc(/C=C/C(=O)Nc2ccc(C(N)=O)cc2)cc1OC	0%	2%	-18%	-1%	0%	x
CC(=O)N1CCN(C(=O)c2ccc(-c3cccc(C(F)(F)F)c3)o2)CC1	4%	-1%	-9%	-1%	3%	x
CCOC(=O)C(=CNc1ccccc1Cl)C(=O)OCC	-9%	-2%	-7%	0%	-2%	x
CN1CCSc2ccc(C(=O)Nc3cccc(F)c3)cc21	u	1µM*	1.7µM*	1.4µM*	2.1µM*	x
COc1ccccc1N(C)S(=O)(=O)c1ccc(C(=O)N(C)Cc2ccc(OC(F)F)cc2)cc1	16µM*	-10%	-1%	-6%	-9%	x
O=C(c1cc2c(s1)-c1ccccc1OC2)N1CCc2ccccc2C1	u	21%	u	11%	17%	20µM*
COc1cc(C(=O)Nc2ccc3c(c2)nc(C)n3C)cc(OC)c1OC	u	-18%	21µM*	-27%	u	x
Cc1ccc(C)c(OC(=O)CSc2nnc(-c3ccc4c(c3)OCO4)o2)c1	x	x	-1%	x	x	x
CC(C)Sc1nc2sc3c(c2c(=O)n1-c1ccccc1)CCCC3	x	x	-7%	x	x	6%
Cc1noc(C)c1CSCC(=O)OCc1nnc(-c2ccc([N+](=O)[O-])cc2)o1	26%	x	x	x	0%	x
COC(=O)C1=C(C(=O)OC)[C@@H]2N(C)c3ccccc3[C@@]23C[C@@H](C(=O)OC)N(S(=O)(=O)c2c(C)noc2C)C3=N1	x	x	x	x	x	-1%[9.22 µM]
O=C(Nc1ccc(F)cc1)Nc1ccc2ccccc2n1	18%	23%	2%	u	12%	x
CC(C)(C)c1ccc(NC(=O)Nc2ccc(F)cc2)cc1	u	2.5µM*	2.4µM*	1.8µM*	u	13µM*
NS(=O)(=O)c1ccc(CNC(=O)c2cc(=O)[nH]c3ccccc23)cc1	27%	-2%	1%	-4%	-2%	x
COc1ccc(CC(=O)NCc2nnc(SCC(=O)Nc3cccc(F)c3)n2C)cc1	-2%	-8%	15µM*	0%	0%	5%
Cc1cc(NC(=O)CSc2n[nH]c(-c3ccc(Cl)cc3Cl)n2)no1	u	1%	0%	-8%	1%	x
O=C(Nc1ccc2c(c1)CCC2)c1c(F)cccc1Cl	u	1.3µM*	9.5µM*	1.6µM*	9.2µM*	14µM*
CSc1nc(N)nc(-c2cccs2)c1C#N	u	1%	u	1%	6%	-11%
Cc1ccc(Nc2nc(N)nc(CC#N)n2)cc1	u	u	11µM*	u	18µM*	18µM*
SMILES	ELG1 repair inh	Rab9 prom act	FLuc counter	NPC1 prom act	ELG1 genotox	SMN2 splice enh
O=C(CSc1ccc2ccccc2c1)Nc1nc2ccccc2[nH]1	14%	-9%	3%	-3%	15%	x
CCCCn1c(/C=C/c2ccco2)nc2ccccc21	u	12%	13µM*	11%	13%	16µM*
COc1ccc(Br)cc1/C=N/Nc1cccc(C(=O)O)c1	u	1.6µM*	21µM*	3.2µM*	u	11µM*
Oc1c(Cl)cc(Cl)cc1CNc1ccc(Br)cn1	u	4%	u	0%	u	-7%
O=C(Nc1nnc(C2CCCCC2)s1)c1cccs1	u	2.8µM*	4.8µM*	2.2µM*	u	14µM*
O=C(O)COc1ccc(C(=O)Cc2ccc3c(c2)OCCCO3)c(O)c1	5%	-3%	27µM*	-3%	-3%	-22%
Cc1nn(-c2ccccc2)c(Cl)c1/C=N/NC(=O)c1ccc(NS(=O)(=O)c2cccs2)cc1	u	u	0.85µM*	u	u	13µM*
Cc1nc(-c2coc3cc(OCC(=O)O)ccc3c2=O)cs1	12%	-10%	1.9µM*	-5%	-9%	-6%
CCN(CC)S(=O)(=O)c1cccc(-c2nnc(SCCCC(=O)c3ccccc3)o2)c1	u	2%	u	0%	-6%	-34%
CC(C)C[C@@H](CSc1ccccc1)N1CCN(CC(C)C)CCC1=O	u	u	15µM*	u	u	x
CCN(CC)c1ccc(/C=N/NC(=O)c2cc(C)nc3ccccc23)cc1	0%	-5%	u	2%	13%	x
COc1ccc(C(=O)Nc2ccc(O)cc2C(=O)O)cc1	6%	3%	11µM*	-4%	-2%	-6%
CCOC(=O)c1cc(-c2ccc(F)cc2)n(CCC(=O)Nc2nc3cc(C)c(C)cc3s2)c1C	x	x	5%	x	x	x
O=C1C(=O)N(C2CCN(S(=O)(=O)c3ccccc3)CC2)CCN1Cc1ccccc1	x	x	-2%	x	x	x
Cn1cccc1C(=O)NC1CCCCCC1	u	2.2µM*	17µM*	u	u	x
COc1ccc(C(=O)NCC(=O)OCc2csc(-c3ccccc3)n2)cc1	u	0%	17µM*	1%	5%	-16%
COc1ccc(COc2cccc(C=O)c2)cc1	u	u	24µM*	u	-1%	x
Cc1ccccc1CN1C[C@@H]2C[C@@H](c3cnc(N4CCOCC4)s3)N3CCC[C@@]23C1=O	-10%	-32%	-3%	-4%	-8%	16µM*
CCOC(=O)c1ccc(NC(=O)Nc2ccc(OC)c(OC)c2)cc1	u	-3%	u	1%	-13%	-4%
CCCCCC(=O)NC(=S)Nc1ccc2oc(=O)ccc2c1	5%	-6%	2%	-5%	0%	2%
CCOc1ccc(NC(=NCc2ccc3c(c2)OCO3)SC2CC(=O)N(c3ccccc3)C2=O)cc1 (stereo unspecified)	4%	2%	10%	-4%	5%	19%
